PubChem BioAssay (NCI)
Compounds without any hit were thinned out: in the full panel of roughly 79,000, 15% have a hit. Values without a mark were called inactive. Calls of active or inactive are those of the source. No stated cut-off is given here; in the data, active means growth inhibition above about 70%; inactive means the rest.

Key:
[1] = NCI Yeast Anticancer Drug Screen. Data for the rad52 strain (AID 147);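 further: 0% = growth of vehicle-treated control cultures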; details: S. cerevisiae rad52 mutant growth inhibition, stronger effect = higher value
Procedure, shortened: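 Growth of repair-deficient yeast cells was compared between compound-treated and vehicle-treated cultures to give percent inhibition.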

[2] = NCI Yeast Anticancer Drug Screen. Data for the wt1 strain (AID 149);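 further: 0% = growth of vehicle-treated wt1 cultures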; details: S. cerevisiae wt1 strain (SPY 50644) growth inhibition, stronger effect = higher value
Procedure, shortened: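 wt1 yeast, compound-treated; % growth inhibition vs vehicle control.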

[3] = NCI Yeast Anticancer Drug Screen. Data for the rad50EPP+ strain (AID 151);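 further: 0% = growth of vehicle-treated control cultures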; details: S. cerevisiae rad50 mutant strain, stronger effect = higher value
Procedure, shortened: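 Measured: growth inhibition of rad50EPP+ yeast. Reference: vehicle-treated controls. Screen uses strains with defined genetic alterations in DNA damage repair or cell cycle control.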

[4] = NCI Yeast Anticancer Drug Screen. Data for the mgt1 strain (AID 153); details: S. cerevisiae mgt1 mutant growth inhibition, stronger effect = higher value
Procedure, shortened: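 Compounds were applied to mgt1 mutant yeast, and growth was then compared against vehicle-treated control cultures to give percent inhibition.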

[5] = NCI Yeast Anticancer Drug Screen. Data for the rad50 strain (AID 155);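 further: 0% = growth of vehicle-only cultures of the same strain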; details: S. cerevisiae rad50 strain growth inhibition, stronger effect = higher value
Procedure, shortened: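 Genetically altered yeast (DNA repair pathway); compound treatment; growth inhibition vs vehicle ctrl.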

[6] = NCI Yeast Anticancer Drug Screen. Data for the mec2-1 strain (AID 157); details: S. cerevisiae mec2-1 strain, stronger effect = higher value
Procedure, shortened: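 Compounds were applied to mec2-1 yeast cells. Their growth was then compared with that of vehicle-treated cultures to give growth inhibition.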

[7] = NCI Yeast Anticancer Drug Screen. Data for the rad14 strain (AID 159);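 further: 0% = growth of vehicle-treated control cultures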; details: S. cerevisiae rad14 strain growth inhibition, stronger effect = higher value
Procedure, shortened: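 Test compounds were applied to a repair-deficient yeast strain. Its growth was then compared with that of cultures given vehicle alone, and inhibition was expressed relative to those controls.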

[8] = NCI Yeast Anticancer Drug Screen. Data for the sgs1 mgt1 strain (AID 161);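 further: 0% = growth of cultures given vehicle only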; details: S. cerevisiae sgs1 mgt1 strain, stronger effect = higher value
Procedure, shortened: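 Growth of a repair-deficient yeast mutant was monitored after compound treatment and expressed as inhibition relative to vehicle-treated cultures.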

[9] = NCI Yeast Anticancer Drug Screen. Data for the CLN2oe strain (AID 163);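 further: 0% = growth of vehicle-only control cultures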; details: S. cerevisiae CLN2oe strain, stronger effect = higher value
Procedure, shortened: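 Cells of an engineered yeast line with disturbed cell-cycle regulation are treated with compound. Inhibition of growth is then calculated relative to the vehicle-treated reference.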

[10] = NCI Yeast Anticancer Drug Screen. Data for the bub3 strain (AID 167); details: S. cerevisiae bub3 mutant strain, stronger effect = higher value
Procedure, shortened: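 Yeast carrying a defined mutation is treated with each compound, and growth is compared with that of vehicle-exposed cells to give inhibition.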

[11] = NCI Yeast Anticancer Drug Screen. Data for the wt2 strain (AID 169);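 further: 0% = growth of vehicle-treated yeast cultures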; details: S. cerevisiae wt2 strain growth inhibition, stronger effect = higher value
Procedure, shortened: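 Growth of compound-treated yeast is measured and expressed as inhibition relative to vehicle-only controls.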

[12] = NCI Yeast Anticancer Drug Screen. Data for the mlh1 strain (AID 171);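 further: 0% = growth of vehicle-treated control cultures of the same strain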; details: S. cerevisiae mlh1 strain growth inhibition, stronger effect = higher value
Procedure, shortened: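 Test agents were incubated with yeast bearing a defined DNA damage repair or cell cycle control alteration; values are growth inhibition normalised to vehicle-treated cultures.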

[13] = NCI Yeast Anticancer Drug Screen. Data for the sgs1 strain (AID 173);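 further: 0% = growth of vehicle-only control cultures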; details: S. cerevisiae sgs1 mutant, stronger effect = higher value
Procedure, shortened: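 Strain with an altered DNA repair or cell cycle pathway exposed to compound. Growth then measured. Value = inhibition versus vehicle control.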

[14] = NCI Yeast Anticancer Drug Screen. Data for the mlh1 rad18 strain (AID 175); details: S. cerevisiae mlh1 rad18 strain growth inhibition, stronger effect = higher value
Procedure, shortened: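 A repair-deficient yeast strain is exposed to test compound, and growth is scored relative to vehicle-treated controls.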

[15] = NCI Yeast Anticancer Drug Screen. Data for the rad18 strain (AID 177); details: S. cerevisiae rad18 mutant growth inhibition, stronger effect = higher value
Procedure, shortened: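 DNA-repair-defective yeast; compound treatment; growth inhibition scored against vehicle.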

[16] = at 5.0 µM (retest, dose inferred, filed as 0.5)
[17] = at 50.0 µM (retest, dose inferred, filed as 5.0)

C[N+]1(CCCl)CC[N+](C)(CCCl)CC1 (stereo not given)
growth inhibition ([1]; at 1.2 µM): 0% | growth inhibition ([1]; at 3.7 µM): 3% | growth inhibition ([1]; at 11.0 µM): 5% | growth inhibition ([1]; at 33.0 µM): 36% | growth inhibition ([1]; at 100.0 µM): 95% (active) | growth inhibition ([2]; at 1.2 µM): 0% | growth inhibition ([2]; at 3.7 µM): -1% | growth inhibition ([2]; at 11.0 µM): 1% | growth inhibition ([2]; at 33.0 µM): 14% | growth inhibition ([2]; at 100.0 µM): 95% (active) | growth inhibition ([3]; at 1.2 µM): 0% | growth inhibition ([3]; at 3.7 µM): 0% | growth inhibition ([3]; at 11.0 µM): 2% | growth inhibition ([3]; at 33.0 µM): 7% | growth inhibition ([3]; at 100.0 µM): 56% | growth inhibition ([4]; at 1.2 µM): -2% | growth inhibition ([4]; at 3.7 µM): 1% | growth inhibition ([4]; at 11.0 µM): 3% | growth inhibition ([4]; at 33.0 µM): 29% | growth inhibition ([4]; at 100.0 µM): 97% (active) | growth inhibition ([5]; at 1.2 µM): 1% | growth inhibition ([5]; at 3.7 µM): 2% | growth inhibition [5, 16]: 18% | growth inhibition ([5]; at 11.0 µM): 4% | growth inhibition ([5]; at 33.0 µM): 48% | growth inhibition [5, 17]: 95% (active) | growth inhibition ([5]; at 50.0 µM): 97.2% (active) | growth inhibition ([5]; at 100.0 µM): 96% (active) | growth inhibition ([6]; at 1.2 µM): -3% | growth inhibition ([6]; at 3.7 µM): -3% | growth inhibition [6, 16]: 21% | growth inhibition ([6]; at 11.0 µM): 2% | growth inhibition ([6]; at 33.0 µM): 81% (active) | growth inhibition [6, 17]: 99% (active) | growth inhibition ([6]; at 50.0 µM): 96.7% (active) | growth inhibition ([6]; at 100.0 µM): 98% (active) | growth inhibition ([7]; at 1.2 µM): 1% | growth inhibition ([7]; at 3.7 µM): 3% | growth inhibition ([7]; at 11.0 µM): 7% | growth inhibition ([7]; at 33.0 µM): 56% | growth inhibition ([7]; at 100.0 µM): 96% (active) | growth inhibition [8, 16]: 29% | growth inhibition [8, 17]: 98% (active) | growth inhibition ([8]; at 50.0 µM): 96.1% (active) | growth inhibition ([9]; at 1.2 µM): -3% | growth inhibition ([9]; at 3.7 µM): -2% | growth inhibition ([9]; at 11.0 µM): 3% | growth inhibition ([9]; at 33.0 µM): 32% | growth inhibition ([9]; at 100.0 µM): 95% (active) | growth inhibition ([10]; at 1.2 µM): 1% | growth inhibition ([10]; at 3.7 µM): 1% | growth inhibition [10, 16]: 78% (active) | growth inhibition ([10]; at 11.0 µM): -5% | growth inhibition ([10]; at 33.0 µM): 29% | growth inhibition [10, 17]: 98% (active) | growth inhibition ([10]; at 50.0 µM): 97% (active) | growth inhibition ([10]; at 100.0 µM): 97% (active) | growth inhibition ([11]; at 1.2 µM): 0% | growth inhibition ([11]; at 3.7 µM): 0% | growth inhibition ([11]; at 11.0 µM): 1% | growth inhibition ([11]; at 33.0 µM): 14% | growth inhibition ([11]; at 100.0 µM): 94% (active) | growth inhibition ([12]; at 1.2 µM): 0% | growth inhibition ([12]; at 3.7 µM): -1% | growth inhibition ([12]; at 11.0 µM): 0% | growth inhibition ([12]; at 33.0 µM): 13% | growth inhibition ([12]; at 100.0 µM): 94% (active) | growth inhibition ([13]; at 1.2 µM): 0% | growth inhibition ([13]; at 3.7 µM): -1% | growth inhibition ([13]; at 11.0 µM): 1% | growth inhibition ([13]; at 33.0 µM): 34% | growth inhibition ([13]; at 100.0 µM): 96% (active) | growth inhibition [14, 16]: 13% | growth inhibition [14, 17]: 97% (active) | growth inhibition ([14]; at 50.0 µM): 97.6% (active) | growth inhibition ([15]; at 1.2 µM): -2% | growth inhibition ([15]; at 3.7 µM): -1% | growth inhibition ([15]; at 11.0 µM): 5% | growth inhibition ([15]; at 33.0 µM): 61% | growth inhibition ([15]; at 100.0 µM): 97% (active)
